# Tests used:
# Test in all cases: SPOT peptide array binding signal intensity (averaged, normalized) (arbitrary units (background-subtracted, floor 0; scale differs between SH3 domains)); higher = stronger binding of the SH3 domain to the peptide
# [1] = molecular target: AgAbp1
# In short: (§1)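 Four yeast species supplied the SH3 domains, which were expressed as GST fusions in E. coli BL21(DE3) and purified on glutathione Sepharose. Incubation with cellulose membranes carrying synthetic 15-mer peptides, cysteines exchanged for serines, ran overnight at 4°C at 10 μg/ml in TBS-based blocking buffer. Binding signal is reported as normalized, background-subtracted spot intensity averaged over replicates, in arbitrary units not shared between domains.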
# [2] = molecular target: AgBbc1
# In short: as §1
# [3] = molecular target: AgBem1-D1
# In short: as §1
# [4] = molecular target: AgBzz1-D1
# In short: as §1
# [5] = molecular target: AgBzz1-D2
# In short: as §1
# [6] = molecular target: AgCyk3
# In short: as §1
# [7] = molecular target: AgFus1
# In short: as §1
# [8] = molecular target: AgHof1
# In short: as §1
# [9] = molecular target: AgHse1
# In short: as §1
# [10] = molecular target: AgLsb1
# In short: as §1
# [11] = molecular target: AgLsb4
# In short: as §1
# [12] = molecular target: AgMyo5
# In short: as §1
# [13] = molecular target: AgNbp2
# In short: as §1
# [14] = molecular target: AgRvs167
# In short: as §1
# [15] = molecular target: AgSho1
# In short: as §1
# [16] = molecular target: AgSla1-D1-D2
# In short: as §1
# [17] = molecular target: AgSla1-D3
# In short: as §1
# [18] = molecular target: CaAbp1-D1
# In short: as §1
# [19] = molecular target: CaAbp1-D2
# In short: as §1
# [20] = molecular target: CaBbc1
# In short: as §1
# [21] = molecular target: CaBem1-D1
# In short: as §1
# [22] = molecular target: CaBzz1-D1
# In short: as §1
# [23] = molecular target: CaBzz1-D2
# In short: as §1
# [24] = molecular target: CaCyk3
# In short: as §1
# [25] = molecular target: CaFus1
# In short: as §1
# [26] = molecular target: CaHof1
# In short: as §1
# [27] = molecular target: CaHse1
# In short: as §1
# [28] = molecular target: CaLsb1
# In short: as §1
# [29] = molecular target: CaLsb4
# In short: as §1
# [30] = molecular target: CaMyo5
# In short: as §1
# [31] = molecular target: CaNbp2
# In short: as §1
# [32] = molecular target: CaRvs167
# In short: as §1
# [33] = molecular target: CaRvs167-3
# In short: as §1
# [34] = molecular target: CaSho1
# In short: as §1
# [35] = molecular target: CaSla1-D1-D2
# In short: as §1
# [36] = molecular target: CaSla1-D3
# In short: as §1
# [37] = molecular target: ScAbp1
# In short: as §1
# [38] = molecular target: ScBbc1
# In short: as §1
# [39] = molecular target: ScBem1-D1
# In short: as §1
# [40] = molecular target: ScBzz1-D1
# In short: as §1
# [41] = molecular target: ScBzz1-D2
# In short: as §1
# [42] = molecular target: ScCyk3
# In short: as §1
# [43] = molecular target: ScFus1
# In short: as §1
# [44] = molecular target: ScHof1
# In short: as §1
# [45] = molecular target: ScHse1
# In short: as §1
# [46] = molecular target: ScLsb1
# In short: as §1
# [47] = molecular target: ScLsb2
# In short: as §1
# [48] = molecular target: ScLsb3
# In short: as §1
# [49] = molecular target: ScLsb4
# In short: as §1
# [50] = molecular target: ScMyo3
# In short: as §1
# [51] = molecular target: ScMyo5
# In short: as §1
# [52] = molecular target: ScNbp2
# In short: as §1
# [53] = molecular target: ScPex13
# In short: as §1
# [54] = molecular target: ScRvs167
# In short: as §1
# [55] = molecular target: ScSho1
# In short: as §1
# [56] = molecular target: ScSla1-D1-D2
# In short: as §1
# [57] = molecular target: ScSla1-D3
# In short: as §1
# [58] = molecular target: SpAbp1-D1
# In short: as §1
# [59] = molecular target: SpBbc1
# In short: as §1
# [60] = molecular target: SpBzz1-D1
# In short: as §1
# [61] = molecular target: SpBzz1-D2
# In short: as §1
# [62] = molecular target: SpCyk3
# In short: as §1
# [63] = molecular target: SpHof1
# In short: as §1
# [64] = molecular target: SpHof1-2
# In short: as §1
# [65] = molecular target: SpHof1-3
# In short: as §1
# [66] = molecular target: SpHse1
# In short: as §1
# [67] = molecular target: SpLsb1
# In short: as §1
# [68] = molecular target: SpLsb4
# In short: as §1
# [69] = molecular target: SpMyo1
# In short: as §1
# [70] = molecular target: SpNbp2
# In short: as §1
# [71] = molecular target: SpPex13
# In short: as §1
# [72] = molecular target: SpRvs167
# In short: as §1
# [73] = molecular target: SpSla1-D1-D2
# In short: as §1
# [74] = molecular target: SpSla1-D3
# In short: as §1
binder,measurement,setting,value
GDHPKGPPPPPPPDE,SPOT peptide array binding signal intensity,[1],≤ 0
same,SPOT peptide array binding signal intensity,[2],1
same,SPOT peptide array binding signal intensity,[3],≤ 0
same,SPOT peptide array binding signal intensity,[4],870
same,SPOT peptide array binding signal intensity,[5],85
same,SPOT peptide array binding signal intensity,[6],≤ 0
same,SPOT peptide array binding signal intensity,[7],3.5
same,SPOT peptide array binding signal intensity,[8],≤ 0
same,SPOT peptide array binding signal intensity,[9],≤ 0
same,SPOT peptide array binding signal intensity,[10],≤ 0
same,SPOT peptide array binding signal intensity,[11],11.5
same,SPOT peptide array binding signal intensity,[12],1360
same,SPOT peptide array binding signal intensity,[13],9
same,SPOT peptide array binding signal intensity,[14],0.167
same,SPOT peptide array binding signal intensity,[15],11
same,SPOT peptide array binding signal intensity,[16],6
same,SPOT peptide array binding signal intensity,[17],358
same,SPOT peptide array binding signal intensity,[18],≤ 0
same,SPOT peptide array binding signal intensity,[19],≤ 0
same,SPOT peptide array binding signal intensity,[20],≤ 0
same,SPOT peptide array binding signal intensity,[21],≤ 0
same,SPOT peptide array binding signal intensity,[22],3200
same,SPOT peptide array binding signal intensity,[23],2040
same,SPOT peptide array binding signal intensity,[24],≤ 0
same,SPOT peptide array binding signal intensity,[25],≤ 0
same,SPOT peptide array binding signal intensity,[26],0.25
same,SPOT peptide array binding signal intensity,[27],6.5
same,SPOT peptide array binding signal intensity,[28],≤ 0
same,SPOT peptide array binding signal intensity,[29],5.5
same,SPOT peptide array binding signal intensity,[30],41
same,SPOT peptide array binding signal intensity,[31],≤ 0
same,SPOT peptide array binding signal intensity,[32],≤ 0
same,SPOT peptide array binding signal intensity,[33],1.25
same,SPOT peptide array binding signal intensity,[34],≤ 0
same,SPOT peptide array binding signal intensity,[35],≤ 0
same,SPOT peptide array binding signal intensity,[36],1.75
same,SPOT peptide array binding signal intensity,[37],≤ 0
same,SPOT peptide array binding signal intensity,[38],2.5
same,SPOT peptide array binding signal intensity,[39],≤ 0
same,SPOT peptide array binding signal intensity,[40],4000
same,SPOT peptide array binding signal intensity,[41],31.5
same,SPOT peptide array binding signal intensity,[42],≤ 0
same,SPOT peptide array binding signal intensity,[43],2.5
same,SPOT peptide array binding signal intensity,[44],≤ 0
same,SPOT peptide array binding signal intensity,[45],7.5
same,SPOT peptide array binding signal intensity,[46],≤ 0
same,SPOT peptide array binding signal intensity,[47],≤ 0
same,SPOT peptide array binding signal intensity,[48],≤ 0
same,SPOT peptide array binding signal intensity,[49],≤ 0
same,SPOT peptide array binding signal intensity,[50],1390
same,SPOT peptide array binding signal intensity,[51],1300
same,SPOT peptide array binding signal intensity,[52],≤ 0
same,SPOT peptide array binding signal intensity,[53],≤ 0
same,SPOT peptide array binding signal intensity,[54],0.333
same,SPOT peptide array binding signal intensity,[55],≤ 0
same,SPOT peptide array binding signal intensity,[56],≤ 0
same,SPOT peptide array binding signal intensity,[57],≤ 0
same,SPOT peptide array binding signal intensity,[58],≤ 0
same,SPOT peptide array binding signal intensity,[59],1.25
same,SPOT peptide array binding signal intensity,[60],42
same,SPOT peptide array binding signal intensity,[61],1.5
same,SPOT peptide array binding signal intensity,[62],≤ 0
same,SPOT peptide array binding signal intensity,[63],≤ 0
same,SPOT peptide array binding signal intensity,[64],1.5
same,SPOT peptide array binding signal intensity,[65],≤ 0
same,SPOT peptide array binding signal intensity,[66],85.2
same,SPOT peptide array binding signal intensity,[67],0.5
same,SPOT peptide array binding signal intensity,[68],≤ 0
same,SPOT peptide array binding signal intensity,[69],1500
same,SPOT peptide array binding signal intensity,[70],≤ 0
same,SPOT peptide array binding signal intensity,[71],2
same,SPOT peptide array binding signal intensity,[72],9
same,SPOT peptide array binding signal intensity,[73],9
same,SPOT peptide array binding signal intensity,[74],≤ 0
MPAPPPPPPPPPGAF,SPOT peptide array binding signal intensity,[31],29
same,SPOT peptide array binding signal intensity,[32],≤ 0
same,SPOT peptide array binding signal intensity,[33],2.75
same,SPOT peptide array binding signal intensity,[34],13.8
same,SPOT peptide array binding signal intensity,[35],≤ 0
same,SPOT peptide array binding signal intensity,[36],≤ 0
same,SPOT peptide array binding signal intensity,[37],≤ 0
same,SPOT peptide array binding signal intensity,[38],≤ 0
same,SPOT peptide array binding signal intensity,[39],≤ 0
same,SPOT peptide array binding signal intensity,[40],27.5
same,SPOT peptide array binding signal intensity,[41],≤ 0
same,SPOT peptide array binding signal intensity,[42],≤ 0
same,SPOT peptide array binding signal intensity,[43],≤ 0
same,SPOT peptide array binding signal intensity,[44],≤ 0
same,SPOT peptide array binding signal intensity,[45],4.25
same,SPOT peptide array binding signal intensity,[46],≤ 0
same,SPOT peptide array binding signal intensity,[47],≤ 0
same,SPOT peptide array binding signal intensity,[48],≤ 0
same,SPOT peptide array binding signal intensity,[49],≤ 0
same,SPOT peptide array binding signal intensity,[50],1010
same,SPOT peptide array binding signal intensity,[51],634
same,SPOT peptide array binding signal intensity,[52],≤ 0
same,SPOT peptide array binding signal intensity,[53],71.9
same,SPOT peptide array binding signal intensity,[54],≤ 0
same,SPOT peptide array binding signal intensity,[55],5.75
same,SPOT peptide array binding signal intensity,[56],≤ 0
same,SPOT peptide array binding signal intensity,[57],0.125
same,SPOT peptide array binding signal intensity,[58],7
same,SPOT peptide array binding signal intensity,[59],≤ 0
same,SPOT peptide array binding signal intensity,[60],1360
same,SPOT peptide array binding signal intensity,[61],5.62
same,SPOT peptide array binding signal intensity,[62],≤ 0
same,SPOT peptide array binding signal intensity,[63],0.5
same,SPOT peptide array binding signal intensity,[64],7.75
same,SPOT peptide array binding signal intensity,[65],4.25
same,SPOT peptide array binding signal intensity,[66],17.5
same,SPOT peptide array binding signal intensity,[67],≤ 0
same,SPOT peptide array binding signal intensity,[68],≤ 0
same,SPOT peptide array binding signal intensity,[69],521
same,SPOT peptide array binding signal intensity,[70],≤ 0
same,SPOT peptide array binding signal intensity,[71],≤ 0
same,SPOT peptide array binding signal intensity,[72],43.4
same,SPOT peptide array binding signal intensity,[73],≤ 0
same,SPOT peptide array binding signal intensity,[74],≤ 0

# — the supplement of paper PMC4466140
